HPGD block – inhibitors of human 15-hydroxyprostaglandin dehydrogenase (HPGD). 4.3% of 150,000 active. P15428. Potency, µM, for inactives: at the highest dose activity change, negative = inhibition, most hits filed as inhibitors. purified HPGD, NADH fluorescence kinetic, PGE2 substrate; further: potency means the concentration at half of the fitted maximal effect
Target sequence (P15428 whole entry, looked up): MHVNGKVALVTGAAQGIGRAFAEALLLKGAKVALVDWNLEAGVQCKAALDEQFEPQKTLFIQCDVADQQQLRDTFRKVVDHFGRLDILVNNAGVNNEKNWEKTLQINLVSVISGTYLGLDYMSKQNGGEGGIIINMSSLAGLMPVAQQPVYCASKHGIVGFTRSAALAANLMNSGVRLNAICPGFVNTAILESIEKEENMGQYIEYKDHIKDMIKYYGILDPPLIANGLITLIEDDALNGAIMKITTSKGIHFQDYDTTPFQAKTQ
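20 nM HPGD preincubated 15 min at room temperature with compound in 50 mM Tris-HCl pH 8, 0.01% Tween 20. Started with 1 mM NAD+ and 30 uM prostaglandin E2; NADH fluorescence (360/450 nm) read 5 times over 30-s intervals, last minus first.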
ALDH1A1 inh – ALDH1A1 (human) enzyme inhibition; P00352; Purified ALDH1A1, NADH fluorescence, propionaldehyde substrate; Potency, µM (titrated, usually from 75.3 µM), without a hit: at the top dose activity, negative = inhibition, hits mostly inhibitors; 7.3% of 220,000 active;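 further: potency means the concentration at half of the fitted maximal effect; plate controls were no enzyme wells and a reference inhibitor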
IMPase cell inh – cell-permeable inhibitors of inositol monophosphatase (IMPase). inhibition (IP1 accumulation), % at 46.1 µM. CHO-M1 cells, IP1 accumulation, HTRF TR-FRET ratio. 120,000 tested, under 10 active. P97697; active means well fitted curve in the direction sought with a large enough effect in the signal ratio, not every such curve was filed as active; inconclusive means small, poorly fitted or top-dose-only effect, or a change in a side signal; inactive means no such curve, though single readings can be large or run the other way; the % refers to the signal ratio;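 further: cells stimulated with carbachol in lithium chloride buffer; plate controls were DMSO basal wells for no effect and reference inhibitor wells for full effect; higher means more IMPase inhibition seen as more IP1 and lower FRET ratio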
Target sequence (P97697 whole entry, looked up): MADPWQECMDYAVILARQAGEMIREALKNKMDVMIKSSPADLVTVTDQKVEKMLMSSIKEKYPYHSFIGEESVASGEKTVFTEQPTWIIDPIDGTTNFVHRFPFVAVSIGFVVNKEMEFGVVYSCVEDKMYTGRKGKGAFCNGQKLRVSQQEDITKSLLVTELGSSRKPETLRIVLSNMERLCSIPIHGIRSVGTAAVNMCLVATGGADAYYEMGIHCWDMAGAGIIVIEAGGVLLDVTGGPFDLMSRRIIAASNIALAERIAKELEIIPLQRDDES
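Carbachol-driven Gq signalling in CHO-M1 cells (2000/well) generates IP1. Compounds that block IMPase raise IP1 and so reduce the FRET signal from Eu-anti-IP1 and d2-IP1 after a 10 min room-temperature lysis.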
An asterisk follows results filed as active; ? = inconclusive; . = no result shown; ! = not confirmed by another sample; [ ] = remark or other dose. Shown are actives, neighbours in structure and some others; about 9% of the full set was active somewhere. Unless noted, the call rests on the fitted dose curve; in most records, active means well fitted inhibition curve with a large enough effect (not every such curve was filed as active); inconclusive means small, poorly fitted or top-dose-only effect, or another doubt; inactive means no such curve, though single readings can be large or run the other way. Unless noted, on the % scale 0 is the no-effect control and ±100 the full control effect.

SMILES	HPGD block	ALDH1A1 inh	IMPase cell inh
COC(=O)C/C=C/C(C)C(OCc1cccc(-c2ccccc2)c1)C1CCCCC1 (stereo not drawn)	.	3%[13.5 µM]	.
COc1ccc(-n2c(Cc3cccn3C)nnc2SCC(=O)Nc2ccccc2)cc1	-14%	14µM*	2
CCNC(=O)C1CCCN(c2nc(C)cc(C)n2)C1 (stereo not drawn)	.	-1%	.
COc1nc(OC/C(N)=N/O)nc(N2CCOCC2)n1	-5%	?	-10
CCn1nc([N+](=O)[O-])c(C(C#N)c2nc3cc(C(F)(F)F)ccc3s2)c(Cl)c1=O (stereo not drawn)	?	0.4µM*	-6
COc1ccc(NC(=O)N2CC3(CCN(C(=O)c4cc(C(F)(F)F)cc(C(F)(F)F)c4)CC3)C2)cc1	-15%	?	.
CCc1ccc(C(=O)NC(=S)Nc2ccc3c(c2)OCCO3)cc1	-15%	18µM*	-1
COc1cccc(C(=O)Nc2ccccc2OC(F)(F)F)c1	.	-12%	.
O=C(NCc1cccs1)c1ccccc1C(=O)NCc1cccs1	-4%	4%	-14
O=C(CCOc1ccccc1)OCC(=O)c1cc2ccccc2o1	32µM*	-7%	-8
CC(C)/C(=N/[N+](C)(C)C)c1ccccc1	-5%	4%[13.5 µM]	.
COc1ccccc1CN1CCCC2(CCN(C(=O)c3cc(C(F)(F)F)cc(C(F)(F)F)c3)CC2)C1	-3%	11%	.
S=c1[nH]nc(COc2ccc(Cl)cc2)n1C1CCCCC1	14µM*	?	4
O=C(c1c[nH]c2ccccc2c1=O)N1CCCCCC1	.	13%	.
COC(=O)C(Cc1ccc(O)cc1)NC(=O)CCC(=O)Nc1ccc(S(N)(=O)=O)cc1 (stereo not drawn)	-15%	18%	-4
CCOC(=O)c1ccc(-c2c(C(=O)OCC)oc3cc(O)c(CC)cc3c2=O)o1	-17%	10µM*	10
COC(=O)c1ccc(Cn2nnc3sc4c(c3c2=O)CCC(C)C4)cc1 (stereo not drawn)	.	.	-5
Cn1c(=O)[nH]c(=O)c2c1nc(CN1CCN(c3cccc(Cl)c3)CC1)n2CCc1ccccc1	-1%	14µM*	11
CCOC(=O)C1CCCN(S(=O)(=O)c2ccccc2)C1 (stereo not drawn)	0%	-7%	2
Cc1ccc(-c2cc(C(F)(F)F)n3ncc(C(=O)N4CCN(C)CC4)c3n2)cc1	?	?	-3
CCN(CC)c1ccc(/C=C/c2cc(-c3ccccc3)c3ccccc3n2)cc1	.	11µM*	.
CCOCCCNC(=O)/C(C#N)=C/c1ccc([N+](=O)[O-])o1	.	4µM*	.
Cc1nn(-c2ccccc2)c2c1C(c1ccc([N+](=O)[O-])cc1)C(C#N)=C(N)O2 (stereo not drawn)	.	14µM*	.
O=C(CSc1nnc(-c2ccccn2)n1Cc1ccco1)c1ccc(Cl)cc1	?	20µM*	1
O=S(=O)(c1ccc(N2CCN(CCO)CC2)nc1)N1CCCCC1	-2%	-3%	2
SMILES	HPGD block	ALDH1A1 inh	IMPase cell inh
O=C(Nc1ccnc(-c2ccncc2)n1)C1CC1	.	11%	.
COc1ccc(NC(C)=O)c(C)c1	.	-6%	.
COc1cc(/C=C2\C(=O)N(CCC#N)N=C2C)c(Br)cc1OC(C)C	8.9µM*	-8%	-16
CCOc1ccc(/C(C)=N/N2C(=O)C(CC(=O)Nc3ccc(OC)cc3[N+](=O)[O-])SC2=Nc2cccc(C)c2C)cc1 (stereo not drawn)	?	14µM*	.
Cc1nn(CC(O)c2ccccc2)c(C)c1Br (stereo not drawn)	-3%	18µM*	4
COc1ccc(CCNC(=O)COc2ccc(S(=O)(=O)N3CCCC3)cc2)cc1	.	10µM*	.
COc1ccc(CNc2cc(NCCCO)c([N+](=O)[O-])c3nonc23)cc1	.	10µM*	.
Cn1c(=O)c2c(ncn2CCN(CCO)Cc2ccccc2)n(C)c1=O	-15%	-4%	-4
O=C(O)C(F)(F)C(F)(F)C(F)(F)C(F)(F)C(=O)O	-11%	17%[13.5 µM]	.
COc1ccc(CCNC(=O)C23CN(Cc4ccccc4)CC2C(c2cccc([N+](=O)[O-])c2)=NO3)cc1 (stereo not drawn)	-25%	8.9µM*	13
N#CCC(=O)Nn1c(=S)[nH]c2ccccc2c1=O	.	9%	.
Cc1cc(=O)n2[nH]c(COc3ccccc3)nc2n1	0%	8%	15
Cc1c(NC(=O)/C(C#N)=C/C2CC=CCC2)c(=O)n(-c2ccccc2)n1C (stereo not drawn)	-8%	-7%	4
CC(C)N(C)CCOC(=O)c1ccccc1Cl	1%	5%	.
c1ccc(-c2nnc(CSc3nnc(-c4ccncc4)n3Cc3ccco3)o2)cc1	20µM*	9%	-14
COc1cccc(NC(=O)/C(C#N)=C/c2c(C)n(Cc3ccc(Cl)cc3)c3ccccc23)c1	.	.	-8
Cc1c(NC(=O)c2cc3c(s2)-c2ccccc2OC3)cccc1[N+](=O)[O-]	?	14µM*	3
COc1ccc(S(=O)(=O)N2CCC(C(=O)N3CCc4ccccc4C3)CC2)cc1Cl	?	?	-5
O=C(/C=C/c1ccccc1)/C=C/c1ccccc1	-22%	32µM*	.
Cn1ccnc1SCC(=O)c1ccc(Br)cc1	?	3.5µM*	7
CN(C(=O)CSC1=NCCS1)c1ccccc1	-14%	2%	8
O=C1NC(Cc2ccccc2)C(=O)N1CC(=O)N1CCCc2ccccc21 (stereo not drawn)	.	-6%	.
CC(=O)OC[C@@H]1O[C@@H](O/N=C2/C[C@@H](O)[C@@H](O)[C@@H]3[C@@H]4C(=O)N(C5CCCCC5)C(=O)[C@H]4CC[C@@H]23)[C@H](OC(C)=O)[C@H](OC(C)=O)[C@@H]1OC(C)=O	.	15%[13.5 µM]	.
CCOc1ccc(OCC)c(NC(=O)CCCN2C(=S)NC(C)(C)CC2C)c1 (stereo not drawn)	-7%	-5%	.
CNC(=O)Nc1ccccc1C(=O)Nc1ccccc1	.	1%	.
SMILES	HPGD block	ALDH1A1 inh	IMPase cell inh
COc1cccc(NC(c2nnc(-c3ccccc3)o2)c2ccc(F)cc2Cl)c1 (stereo not drawn)	.	.	-3
Cc1ccc(CN2CCC(CO)(CC3CCCCO3)CC2)o1 (stereo not drawn)	.	6%	.
O=C(Nc1cccc(Cl)c1)NC1CC2CCC(C1)N2Cc1cccs1 (stereo not drawn)	.	3%	.
O=C(Nc1ccc(O)c2c(=O)cc(-c3ccccc3Cl)oc12)c1ccccc1Cl	-2%	12%	.
CC1CCCN(CC(O)COC(c2ccccc2)c2ccccc2)C1 (stereo not drawn)	.	6%	.
CC1CN(Cc2nc3c(c(=O)n(C)c(=O)n3C)n2Cc2ccccc2)CC(C)O1 (stereo not drawn)	0%	-5%	9
O=C(N/N=C/c1ccc[nH]1)c1ccc(COc2cccc3cccnc23)cc1	.	-15%	.
CCOc1ccc2nc(SCc3ccc(CC(=O)O)cc3)c(C#N)cc2c1	.	1%	.
O=C(CCl)Nc1ccc2c(c1)OCO2	.	1.6µM*	.
CS(=O)(=O)Nc1ccc(C(=O)NCCc2ccccc2)cc1	-21%	1%	14
COc1ccc2[nH]c(=O)c(CN(Cc3nnnn3Cc3ccco3)C3CCCCC3)cc2c1	?	?	-5
O=C(NN=C1CCCCCCC1)c1ccc2ccccc2n1	.	1.6µM*	.
COc1ccc(Cl)cc1NC(=O)CN1CCC(n2nnc3cc(F)ccc32)CC1	-1%	4%	-2
C#CCNC(=O)C1=C[C@H](c2ccc(Br)cc2)[C@@H](CCCO)[C@H](OCC)O1	.	2%	.
CC(C)=C[C@H]1[C@@H](COC(=O)c2cc3c(cc2Cl)OCO3)C1(C)C	-18%	-2%[13.5 µM]	.
CN(C)c1ccc(C(=O)Nc2nc3c(s2)CCCC3)cc1	?	?	4
Cc1cccc(C(=O)NC(=S)NNC(=O)c2ccc(Cl)cc2)c1	-6%	?	.

Screening results deposited in PubChem by National Center for Advancing Translational Sciences (NCATS).
